From PubChem BioAssay (NCI)
The panel holds about 83,000 compounds, 20% with a hit somewhere; the sample as a whole holds those more often.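 Negative percent growth values reflect cell death: -40 means 40% of the cells present at the start died, and -100 means all died.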 Unmarked numbers belong to inactive results. Calls of active or inactive are those of the source.

test system: EKVX NSCLC; assay: NCI-60 one-dose screen, 48 h (100 = growth as untreated, 0 = no growth, -100 = all killed); settings: 10 µM unless noted
Procedure: Growth inhibition of the EKVX human Non-Small Cell Lung tumor cell line is measured as a screen for anti-cancer activity. Cells are grown in 96 well plates and exposed to the test compound for 48 hours. Compounds are tested at a single concentration, which is 10^-5 M for most compounds. The reported endpoint is percent growth (GI% or GIPRCNT), where numbers from 0 - 100% represent growth inhibition, and numbers from -100% - 0 represent cell death. For example, a value of 40 represents 60% growth inhibition. A value of 0 means no net growth occurred over the course of the experiment. A value of -40 indicates 40% of cells at the beginning of the experiment died by the end of the experiment. A value of -100 means all cells are dead at the end of the experiment.
NCI-60 Human Tumor Cell Lines Screen was performed using the standard one-dose NCI protocol, which is described in more detail at https://dtp.cancer.gov/discovery_development/nci-60/default.htm.
Compounds with GIPRCNT values below 10 were considered active. Activity score was based on GIPRCNT using the following formula: […]
Score is 0 for GIPRCNT values of 100 or above, 50 for GIPRCNT values of 0, and 100 for GIPRCNT values of -100.

| Structure (SMILES) | growth |
| --- | --- |
| C[C@]12CCc3sc(-c4cccc(F)c4)nc3C1=CC[C@@H]1[C@@H]2CC[C@]2(C)C(=O)CC[C@@H]12 | 68.3% |
| COC(=O)[C@@H](C)C[C@H](Cc1cn(C)c2ccccc12)NC(=O)c1csc([C@@H](C[C@H](C(C)C)N(C)C(=O)[C@@H](NC(=O)[C@H]2CCCCN2C)C(C)C)OC(C)=O)n1 | 46.4% |
| CC12CCC3C(CCC4Cc5[nH]c6ccccc6c5CC43C)C1CCC2O (stereo not given) | 56.8% |
| COc1ccc(O)c(CNC(=O)CN2CCCC2=O)c1 | 100% |
| COC(=O)C1CCC(NC(=O)c2csc([C@@H](C[C@H](C(C)C)N(C)C(=O)[C@@H](NC(=O)[C@H]3CCCCN3C)C(C)C)OC(C)=O)n2)CC1 (stereo not given in full) | 40.8% |
| CCOC(=O)c1c(C)n(Cc2ccccc2)c2cc(CN(C)C)c(O)cc12 | 64.1% |
| COC(=O)[C@H](Cc1ccccc1)NNC(=O)c1csc([C@@H](C[C@H](C(C)C)N(C)C(=O)[C@@H](NC(=O)[C@H]2CCCCN2C)C2CC2)OC(C)=O)n1 | 29.9% |
| Cc1cc(-c2nc3cc(F)ccc3[se]2)cc(F)c1N | 66.4% |
| C#Cc1ccc2c(c1)C(c1ccccc1)=NCC(=O)N2C | 50.2% |
| CCOP(=O)(NC[C@H]1O[C@](O)(CO)[C@@H](O)[C@@H]1O)OCC | 91.4% |
| CN1CCC(c2c[nH]c3ccccc23)C1 (stereo not given) | 98.1% |
| O=NNc1ccccn1 | 109% |
| CCCCCCCCCCCCCCCCCC1OC[C@@H](COC(=O)O[C@@H](C(=O)O[C@H]2C[C@@]3(O)[C@@H](OC(=O)c4ccccc4)[C@@H]4[C@]5(OC(C)=O)CO[C@@H]5C[C@H](O)[C@@]4(C)C(=O)[C@H](OC(C)=O)C(=C2C)C3(C)C)[C@@H](NC(=O)c2ccccc2)c2ccccc2)O1 (stereo not given in full) | 96.9% |
| O=C(Nc1ccncc1F)c1cn(CC2CC2)c2ccccc12 | 89.2% |
| COc1cc(C=C2c3ccccc3C(=O)c3ccccc32)ccc1OCCCCOc1cc2c(cc1OC)C(=O)N1CCCC1C=N2 (stereo not given) | -49.8% (active) |
| COC(=O)[C@@H](C)C[C@H](Cc1ccccc1)NC(=O)c1csc([C@@H](C[C@H](C(C)C)N(C)C(=O)[C@@H](NC(=O)[C@H]2CCCCN2C)C(C(F)(F)F)C(F)(F)F)OC(C)=O)n1 | 40.4% |
| O=C(O)c1ccc([S-])cc1.[Au+].c1ccc(CN2[CH-]N(Cc3ccccc3)C(c3ccccc3)=C2c2ccccc2)cc1 | -52.9% (active) |
| COc1ccc(-n2c(C)nc3cc(OC)c(OC)cc3c2=O)cc1OC | 108% |
| COc1ccc2c(c1)c(-c1nc(-c3cn(C)c4ncccc34)cs1)cn2CCN1CCOCC1 | 61.1% |
| CC(=O)O[C@H]1CC[C@H]2[C@@H]3CC=C4c5nc(-c6ccccc6)sc5CC[C@]4(C)[C@H]3CC[C@]12C | 79.6% |

| Structure (SMILES) | growth |
| --- | --- |
| CO[C@H]1CC[C@@]2(C)C(=CC[C@@H]3[C@@H]2CC[C@]2(C)C(=O)C(=O)C[C@@H]32)C1 | 108% |
| NC(=O)C(Br)c1ccccc1 (stereo not given) | 109% |
| COC(=O)[C@@H](C)C[C@H](Cc1ccccc1)NC(=O)c1csc([C@@H](C[C@H](C(C)C)N(C)C(=O)[C@@H](NC(=O)[C@H]2CCCN2C)C2CC2)OC(C)=O)n1 | 31.1% |
| CCCCCCCCCCCCCCCCCC1OC[C@H](COC(=O)O[C@@H](C(=O)O[C@H]2C[C@@]3(O)[C@@H](OC(=O)c4ccccc4)[C@@H]4[C@]5(OC(C)=O)CO[C@@H]5C[C@H](O)[C@@]4(C)C(=O)[C@H](OC(C)=O)C(=C2C)C3(C)C)[C@@H](NC(=O)c2ccccc2)c2ccccc2)O1 (stereo not given in full) | 93.7% |
| C=CCn1cc(C=C2C(=O)N(C)C(=O)N(C)C2=O)c2ccccc21 | 84.4% |
| COP(=O)(OC)C(O)c1ccc(Cl)cc1 (stereo not given) | 98.4% |
| C/C(=C\c1ccn(-c2ccc(N)c(F)c2)n1)[C@@H]1C[C@@H]2O[C@]2(C)CCC[C@H](C)[C@H](O)[C@@H](C)C(=O)C(C)(C)[C@@H](O)CC(=O)O1 | 42.2% |
| CC[C@H](C)[C@@H]1OC(=O)C(C)(C)[C@H](O)[C@H](Cc2ccccc2)OC(=O)[C@H](C(C)C)OC(=O)[C@@H](NC(=O)c2cccc(NC=O)c2O)[C@@H](C)OC1=O | 29.9% |
| CC(C)=CCC[C@H](C(=O)O)[C@@H]1CC[C@]2(C)C3=C(CC[C@@]12C)[C@@]1(C)CC[C@H](O)C(C)(C)[C@@H]1CC3 | 95% |
| COC(=O)[C@@]1(O)C[C@H]2O[C@]1(C)n1c3ccccc3c3c4c(c5c6ccccc6n2c5c31)C(=O)NC4 | -30.9% (active) |
| O=[N+]([O-])/C=C\c1ccc(Cl)c(Cl)c1 | 91.8% |
| O=C(O)C(Cl)(Cl)C(F)(F)F | 105% |
| COc1ccc(Nc2ccnc3cc(Cl)ccc23)cc1CN(CCCl)CCCl | -15.3% (active) |
| Cc1ccc(C(=O)NCCCOc2ccc(N3C(N)=NC(N)=NC3(C)C)cc2Cl)cc1S(=O)(=O)F | 79.3% |
| O[C@H](CN1CC1)[C@@H](O)CN1CC1 | 94.6% |
| C=CC[Se]C(=O)c1ccccc1OC(C)=O | -30.8% (active) |
| CCCCCCCCCCCCCCCCCCOc1ccccc1COP(=O)(O)OOCC[N+](C)(C)C | 11.4% |
| CCc1ccccc1[C@@H]1C[C@]2(C)CCO[C@@H]2OO1 | 105% |
| COc1ccc(S(=O)(=O)N(Cc2ccc3c(c2)C=CC(C)(C)O3)c2ccccc2)cc1OC | 58.1% |
| C=CCCCN=C=S | 92.7% |
